PubChem BioAssay (NCI)
About 83,000 compounds went through this panel and 20% of them were active in at least one assay; those are over-represented in the sample as a whole.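 A percent growth of 40 corresponds to 60% growth inhibition; 0 means no net growth; -100 means all cells died. Active threshold: below 10.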 Values without a mark were called inactive. Calls of active or inactive are those of the source.

These compounds were tested on ACHN renal (assay: NCI-60 one-dose screen, 48 h (100 = growth as untreated, 0 = no growth, -100 = all killed)). Details: 10 µM.

In order of falling growth:
1. CC(C)C(=O)Nc1ccc(C(=O)NC(=S)Nc2ccc(C(=O)O)cc2)cc1  104%
2. CC(=O)NNc1ccc2nnc(-c3ccc(Br)cc3)n2n1  101%
3. COc1ccc2[nH]c(O)c(N=NC(=O)COc3ccc(NC(=O)Nc4ccc(Cl)cc4)cc3)c2c1  100%
4. CCCCCCCCCCCCCCCCCCCC(=O)NCCc1c[nH]c2ccc(O)cc12  98.8%
5. CN(C)c1cccc2c(S(=O)(=O)Nc3cccc(-c4csc(NC(=O)CCCCCN5CCN(c6cc7c(cc6F)C(=O)N(C6CCC(=O)NC6=O)C7=O)CC5)n4)c3)cccc12 (stereo not drawn)  97.8%
6. CC1(C)CC[C@]2(C(=O)NCCCNCCCCNCCCN)CC[C@]3(C)C(=CC[C@@H]4[C@@]5(C)Cc6c([nH]c7ccccc67)C(C)(C)[C@@H]5CC[C@]43C)[C@H]2C1  93.9%
7. CNC(=O)c1cc(-c2ccc(NC(=O)Nc3ccc(C)cc3)cc2)nc2cccnc12  92.3%
8. CN1C(=O)/C(=C/c2nccs2)SC1=S  88.1%
9. O=c1[nH][nH]c(Nc2ccccc2)c1N=Nc1ccc(F)cc1  86.2%
10. COc1ccc2[nH]c(O)c(N=NC(=O)c3cc(-c4ccc(C)cc4)nc4ccccc34)c2c1  81%
11. O=C(Cn1cc(CSc2nnc3oc4ccccc4n23)nn1)Nc1ccc(Br)cc1  75.2%
12. CN1CCN(c2ccc(Nc3nc(NCCCNC(=O)c4ccc(Cl)cc4)c4sccc4n3)cc2)CC1  73.1%
13. COc1ccc(C(=O)NC(=S)N2CCN(c3ncnc4c3cnn4-c3ccccc3)CC2)cc1  64.3%
14. Cc1ccc(-c2cc(C(=O)N=Nc3c(O)[nH]c4ccc(Br)cc34)c3ccccc3n2)cc1  52.3%
15. COc1cccc(C(N)=Nc2ccc(OCCCCCCn3cncn3)cc2)c1  45%
16. Cc1ccc(C(C)C)cc1NC(=O)c1ccccc1O  44.7%
17. CCCCCCCCCCCCCCCCCCCC(=O)NCCc1c[nH]c2ccc(OC(=O)NOCCOCCOCCOCCOCCOCCOCCOCCOCCOCCOCCOCCOCCOCCOCCOCCOCCOCCOCCOCCOCCOCCOC)cc12  40.7%
18. C/C(=C\CC/C=C(\C)CC/C=C(\C)CC[C@@H](O)C(C)(C)O)CC/C=C(\C)CC[C@@H](O)C(C)(C)O  37.5%
19. CN1CCN(c2ccc(Nc3nc(NCCCNC(=O)c4ccc(F)cc4)c4sccc4n3)cc2)CC1  36.7%
20. NC(=Nc1ccc(OCCCCCCCCn2ccnn2)cc1)c1ccccc1  34.4%
21. COC(=O)C(Cc1ccc(O)c(O)c1)NC(=O)C(CSC/C=C(\C)CCCC(C)CCCC(C)CCCC(C)C)NC(C)=O (stereo not drawn)  31.4%
22. CCCCCc1ccc(S(=O)(=O)N(C(C)=O)c2cc(-c3csc(N(C)C(C)=O)n3)ccc2N2CCN(C)CC2)cc1  30.1%
23. O=C(O)CCCCCCCCCCN1C(=O)/C(=C/c2cnc(-c3ccc(Cl)cc3)s2)SC1=S  22.1%
24. CCCCCc1ccc(S(=O)(=O)Nc2cc(-c3csc(N(C)C(C)=O)n3)ccc2N2CCN(C)CC2)cc1  13.7%

With `O=C(CS(=O)(=O)c1oc(-c2ccc(Cl)cc2)nc1S(=O)(=O)c1ccc(Cl)cc1)N1CCOCC1` the growth was -98.2% (active).
For `COc1cccc(COc2ccc(/C=C3\Oc4cc(O)ccc4C3=O)cc2)c1`, the growth was -32.1% (active).
With `O=c1oc2ccc(-c3ccc(F)cc3F)cc2c(=O)n1-c1ccc(F)c(Cl)c1` the growth was -12.7% (active).
For `CCN1CCN(c2ccc(NC(=O)Nc3ccc(-c4cc(C(=O)NC(C)C)c5ncccc5n4)cc3)cc2C(F)(F)F)CC1`, the growth was -93.1% (active).
With `CC1(C)CC[C@]2(C(=O)N3CCOCC3)CC[C@]3(C)C(=CC[C@@H]4[C@@]5(C)CC[C@H](NCO)C(C)(C)[C@@H]5CC[C@]43C)[C@H]2C1` the growth was -100% (active).
In the case of `CCC(C)S(=O)(=O)c1oc(-c2ccc(C)cc2)nc1S(=O)(=O)c1ccccc1` (stereo not drawn), the growth is reported as -100% (active).
With `CN1CCN(c2ccc(Nc3nc(N4CCN(S(=O)(=O)c5ccc(F)cc5)CC4)c4sccc4n3)cc2)CC1` the growth was -100% (active).
In the case of `COc1ccc(CCN2C(=O)/C(=C/c3csc(C#N)n3)SC2=S)cc1`, the growth is reported as 4.4% (active).
For `CC(=O)Nc1nc(-c2ccc(N3CCN(C)CC3)c(NS(=O)(=O)c3ccc(C(F)(F)F)cc3)c2)cs1`, the growth was 5.92% (active).
